# Unmarked numbers belong to inactive results.
# Tested on: Plasmodium falciparum NF54/iGP1_RE9H ulg8 stage V gametocytes
# Experiment: gametocyte viability (luciferase signal relative to DMSO control) (% of DMSO control); higher = less gametocytocidal activity, active = 50 or less
# Settings: concentration: 1 µM; exposure time: 72 h
# Procedure: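 Synchronous P. falciparum NF54/iGP1_RE9H ulg8 mature stage V gametocytes (day 12) were exposed to Cayman Epigenetics Screening Library compounds at 10 µM or 1 µM for 72 h at 37 °C. Viability was read as RE9H luciferase bioluminescence, normalised to DMSO plate controls (100%); 50 µM methylene blue was the positive control.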
row,SMILES,gametocyte viability
1,Nc1ncn([C@@H]2O[C@H](CO)[C@@H](O)[C@H]2O)c(=O)n1 [5-Azacytidine],89
2,Nc1cc(F)ccc1NC(=O)/C=C/c1cnn(C/C=C/c2ccccc2)c1,98
3,O=C(c1cncc(Br)c1)N1CCC(N2CCCC2)CC1,86.5
4,O=C1CCc2c(ccc3ccccc23)O1 [Splitomicin],86.2
5,O=C(NO)c1ccc(CC(=O)N(CCO)c2ccccc2)cc1,88.9
6,COc1ccc(CCc2nc3cc(-c4c(C)noc4C)ccc3n2C[C@H](C)N2CCOCC2)cc1Cl,78.4
7,CCCCNNC(=O)c1ccc(Br)cc1,84
8,Cn1cc(CNCC2CCN(c3ncc(C(=O)NO)cn3)CC2)c2ccccc21,62
9,O=C(/C=C/c1cccc(C(=O)NO)c1)NO,89.2
10,CC(C)(C)c1ccc(C(=O)NC(=S)Nc2ccc(N)cc2)cc1 [Tenovin-3],92.2
11,O=C(CCCCCCC(=O)Nc1ccccc1)NO,86.4
12,O=C(CCCCCCSc1ccc2ccccc2c1)NO,84.8
13,Cc1nn(C)cc1CN1CCC(c2ccc(C(=O)Nc3ccccc3N)cc2)CC1,86
14,COc1cc(Br)c(Nc2nc(-c3c(C)nc4ncccn34)cs2)c(Br)c1,94.5
15,O=C(Nc1cccc(Br)c1)c1cccc(S(=O)(=O)N2CCCCCC2)c1,85.8
16,CCCCOc1ccc(CC(=O)NO)cc1 [Bufexamac],85
17,Cn1c(=O)cc(C(=O)Nc2ccc3c(c2)OCCO3)c2ccccc21,82.8
18,CN(C)c1ccc(C(=O)NCCCCCC(=O)NO)cc1,76.2
19,CC1(C)C(=O)NC2=C1C(=O)C(=O)c1ccccc12,88.9
20,O=Nc1ccc(O)c2ncccc12 [5-Nitroso-8-quinolinol],88.4

# Same assay, conditions: concentration: 10 µM; exposure time: 72 h
row,SMILES,gametocyte viability
1,Nc1ncn([C@@H]2O[C@H](CO)[C@@H](O)[C@H]2O)c(=O)n1 [5-Azacytidine],90.8
2,Nc1cc(F)ccc1NC(=O)/C=C/c1cnn(C/C=C/c2ccccc2)c1,91.8
3,O=C(c1cncc(Br)c1)N1CCC(N2CCCC2)CC1,91.4
4,O=C1CCc2c(ccc3ccccc23)O1 [Splitomicin],80.9
5,O=C(NO)c1ccc(CC(=O)N(CCO)c2ccccc2)cc1,93.5
6,COc1ccc(CCc2nc3cc(-c4c(C)noc4C)ccc3n2C[C@H](C)N2CCOCC2)cc1Cl,68.6
7,CCCCNNC(=O)c1ccc(Br)cc1,56.1
8,Cn1cc(CNCC2CCN(c3ncc(C(=O)NO)cn3)CC2)c2ccccc21,66.3
9,O=C(/C=C/c1cccc(C(=O)NO)c1)NO,75.4
10,CC(C)(C)c1ccc(C(=O)NC(=S)Nc2ccc(N)cc2)cc1 [Tenovin-3],79.2
11,O=C(CCCCCCC(=O)Nc1ccccc1)NO,56.2
12,O=C(CCCCCCSc1ccc2ccccc2c1)NO,84.6
13,Cc1nn(C)cc1CN1CCC(c2ccc(C(=O)Nc3ccccc3N)cc2)CC1,90.2
14,COc1cc(Br)c(Nc2nc(-c3c(C)nc4ncccn34)cs2)c(Br)c1,93.6
15,O=C(Nc1cccc(Br)c1)c1cccc(S(=O)(=O)N2CCCCCC2)c1,69.8
16,CCCCOc1ccc(CC(=O)NO)cc1 [Bufexamac],94.8
17,Cn1c(=O)cc(C(=O)Nc2ccc3c(c2)OCCO3)c2ccccc21,86.7
18,CN(C)c1ccc(C(=O)NCCCCCC(=O)NO)cc1,52
19,CC1(C)C(=O)NC2=C1C(=O)C(=O)c1ccccc12,85.2
20,O=Nc1ccc(O)c2ncccc12 [5-Nitroso-8-quinolinol],11.5 (active)

# Source: the supplement of paper PMC12297408
